Source: PubChem (Broad Institute)
Tgondii IFNg: blocks Toxoplasma gondii growth in the presence of IFN-gamma | Toxoplasma gondii growth in IFN-gamma-treated host cells; stronger effect = lower value | activity change, negative = inhibition, % (concentration not given with the values) | actives 3.8% (n = 69,000) | AID 1259416; in the data active = activity change below about -70%, passing the limit was not always enough;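 also: host cells are HeLa cells infected with Toxoplasma gondii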
Active calls of the source: *; i = inactive. The full list was thinned out, with hits kept by preference.

SMILES	Tgondii IFNg
Cc1cccc(C(=O)N2CCC(C3=CCN(CC(N)=O)CC3)CC2)c1	5
O=C(c1cc(-c2ccncc2)n[nH]1)N1CCN(C(=O)c2cc3ccccc3[nH]2)CC1	-66
CCc1ccccc1S(=O)(=O)NCC(c1cccnc1)c1cn(C)c2ccccc12 (stereo unspecified)	-83*
CN(C(=O)C(C)(C)Oc1cc(C(F)(F)F)n(C)n1)c1ccccc1	4
CCCOC1CCCN(Cc2cc3cc(OC)ccc3[nH]c2=O)C1 (stereo unspecified)	-2
CCN1C(=O)CCc2cc(NS(=O)(=O)c3ccc(C#N)cc3)ccc21	-102*
Cc1cc(C)cc(S(=O)(=O)N2CCc3nc(-c4ccccc4)sc3C2)c1	-17
CCN1C(=O)CC(c2ccccc2)C12CCN(C(=O)C1CCOC1)CC2 (stereo unspecified)	53
CCOC(=O)C1CCN(C(=O)c2nc(-c3ccc(Cl)cc3)n3c2CCCCC3)CC1	-69
COc1ccc(CNC(=O)Cn2c(=O)cc(-c3nc(C4CC4)no3)c3ccccc32)cc1	14
COc1ccccc1N1CCN(C(=S)c2ccccc2OC(F)(F)F)CC1	-27
O=S(=O)(Cc1noc(-c2ccsc2)n1)c1ccccn1	11
Cn1cc(CCC(=O)N2CCC(c3n[nH]c(=O)n3-c3ccccc3)CC2)cn1	15
Cc1n[nH]c(C)c1CNC(=O)C(C)N1C(=O)c2cccc3cccc1c23 (stereo unspecified)	5
O=C(O)CN1CC2CCC(C1)N2C(=O)c1ccco1	-1
CN(C)CCN1CCN2CC(C(=O)O)CN(Cc3ccco3)CC2C1 (stereo unspecified)	13
CS(=O)(=O)NCCc1csc(-c2ccc(F)cc2)n1	128
CCC(CC)NC(=O)c1ccc2c(c1)C(c1ncn[nH]1)CN2C(=O)c1ccccc1 (stereo unspecified)	-12
COC[C@]12COC[C@H]1CN(C(=O)c1ccc3ncccc3c1)C2	-15
COc1ccc(-c2nc(C)c(CCNS(=O)(=O)c3ccc(C)cc3)s2)cc1OC	i
CC(C)C(=O)NC1CC2(CCN(Cc3ccco3)CC2)Oc2ccccc21 (stereo unspecified)	-68
Cc1onc(-c2ccc(Cl)cc2)c1-c1ccnc(SCC(=O)c2ccccc2)n1	-72*
N#Cc1c(C(F)(F)F)cc(-c2ccccc2)nc1SCC(N)=O	30
Cc1[nH]c(/C=C2\C(=O)Nc3ccc(S(=O)(=O)N(C)c4cccc(Cl)c4)cc32)c(C)c1C(=O)N1CCN(C)CC1	-64
Cc1ccc(-c2nc(C)c(CCNC(=O)C(=O)Nc3ccc(Cl)cc3)s2)cc1	83
SMILES	Tgondii IFNg
Cc1nc2c(c(N(C)CCCc3cnn(C)c3)n1)CNC2	4
Cc1nnc([C@@H]2CC[C@H]3[C@H](CCN3Cc3ccc(C)s3)O2)o1	-40
COc1ccc(NC2=NC(c3ccc(Cl)cc3)n3c(nc(C)cc3=O)N2)cc1 (stereo unspecified)	-86*
CCC(CC)C(=O)N1CCCn2cnc(CN3CCCC3=O)c2C1	2
N#Cc1c2c(c(N3CCOCC3)[nH]c1=S)CCCC2	-43
Cn1cnc(S(=O)(=O)N2CCCN(C(=O)OC(C)(C)C)CC2)c1	3
COCCN(Cc1ccc(C)cc1)Cc1cccc(O)c1	34
O=C(CCCn1cnc2ccccc2c1=O)NCCc1cnc[nH]1	229
Cc1nc(N2CCCC2)nc(-c2ccc(S(C)(=O)=O)cc2)c1C	-3
CCCS(=O)(=O)N1C[C@H]2CCCO[C@H]2[C@@H](Nc2ccccn2)C1	-1
COc1ccc(CN2CCc3nc(SCc4nc(-c5ccccc5)oc4C)[nH]c(=O)c3C2)cc1	-15
Cc1cccc(S(=O)(=O)N2CC[C@@H]3[C@@H](CO)Nc4ccc(-c5ccccc5F)cc4[C@@H]32)c1	-48
COc1cc(C(=O)Oc2cc(C)cc(C)c2)cc(OC)c1OC	-2
O=C(c1cc2n(n1)CCNC2)N1CCCC(OCc2ccccn2)C1 (stereo unspecified)	10
Cc1c(-c2ccnc(N)n2)nnn1-c1ccc(Cl)cc1Cl	-109*
O=C(CCN1Cc2ccccc2C1=O)Nc1cnn(Cc2ccc(F)cc2)c1	-15
O=c1c(C(c2cccnc2)c2c(O)nc3n(c2=O)CCS3)c(O)nc2n1CCS2	13
Cc1ccccc1-c1ccc2c(c1)O[C@@H](CN(C)C(=O)Nc1ccc(C(F)(F)F)cc1)[C@H](C)CN([C@@H](C)CO)S2(=O)=O	-100*
CN(C(=O)c1ncn2c1CN(CC1CC1)S(=O)(=O)c1ccccc1-2)c1ccccc1	-105*
Cc1ccc(Nc2nc3nonc3n3cnnc23)cc1Cl	-106*
COc1ccc2[nH]c(=O)c(CNc3c(C)cc[nH]c3=O)cc2c1	139
CCc1ccc(NC(=O)Cn2c(=O)cc(C(=O)N(C)C)c3ccccc32)cc1	6
O=C1CC(c2ccsc2)c2cc3cn[nH]c3cc2N1 (stereo unspecified)	1
Cc1cc(NC(=O)CSc2n[nH]c(=O)n2-c2ccccc2)n(-c2ccccc2)n1	-45
CCC(=O)NCc1ccccc1-c1cccc(-n2cccn2)c1	-11
SMILES	Tgondii IFNg
COc1ccc(C(=O)NCCc2sc(-c3cccc(C)c3)nc2C)cc1OC	i
CC(=O)N1CCC[C@]2(C[C@@H](OCc3ccncc3)CO2)C1	96
O=S(=O)(NCc1ccccc1)c1ccc(Nc2ccc(-c3ccccc3)nn2)cc1	-68
Cc1ccc(C2c3[nH]c4ccccc4c3CCN2C(=O)c2ccccc2)cc1 (stereo unspecified)	i
Cc1cccc(S(=O)(=O)N2CCn3cnc(COCC4CC4)c3C2)c1	4
CCN(C)C(=O)c1ncn2c(C3CCN(Cc4cccnc4)CC3)ccnc12	73
C[C@@H]1CCCCO[C@H](CN(C)S(=O)(=O)c2ccc(Cl)cc2)[C@H](C)CN([C@@H](C)CO)C(=O)c2cc(NC(=O)Nc3ccc(C(F)(F)F)cc3)ccc2O1	-56
C[C@H]1CN([C@@H](C)CO)S(=O)(=O)c2ccc(Br)cc2O[C@H]1CN(C)C(=O)Nc1ccccc1F	97
CC1=C(C(=O)NCCN2CCOCC2)C2(CCN(Cc3ccccc3)CC2)OC1=O	45
O=C(Nc1cc(C(F)(F)F)cc(C(F)(F)F)c1)c1csc(-c2ccc(Cl)cc2)c1	48
Clc1ccc(C2C=C(c3ccccc3)Nc3ncnn32)cc1 (stereo unspecified)	-85*
Cc1ccc(-c2cncnc2)c2cccnc12	0
O=C(c1ccccc1)C1CCN(Cc2cc3n(n2)CCCNC3)CC1	-3
Cc1ccc(NC(=O)CC(=O)NCCc2nc3c(C)c(C)ccc3[nH]2)cc1	-68
O=C(Nc1cccnc1)N1CCC(Cc2cccc(Oc3ccc(C(F)(F)F)cn3)c2)CC1	-74*
COc1ccc(NC(=O)c2c(O)c3cccnc3n(-c3ccc(F)cc3)c2=O)cc1F	132
O=C(Nc1cccc(F)c1)c1c(O)c2cccnc2n(-c2ccccc2)c1=O	10
O=C(c1cccs1)N1CCc2c([nH]c3ccccc23)C1c1cccnc1 (stereo unspecified)	10
Cc1ccc(CC(=O)N2CCn3cc(Cn4cncn4)nc3C2)cc1	-74*
CSc1sc(C(=O)Sc2ccc(Cl)cc2)cc1S(=O)(=O)C(C)C	-79*
